A selection: hits, their analogues and other compounds. The true share with any hit is near 1.4%.
MbtI inh = inhibitors of Mycobacterium tuberculosis siderophore enzyme MbtI; purified MbtI enzyme, fluorescence intensity read-out; inhibition, % (concentration not given with the values); P9WFX0; AID 493033; actives 0.89% (n = 100,000); in the data active = inhibition mostly above about 56%, no sharp cut-off; inactive = mostly below about 77%
AID504770 = growth inhibitors of E. coli YBA685 in a screen for V. cholerae RctB (chromosome II replication) inhibitors; E. coli YBA685 rctB-dependent plasmid, OD600 growth, 3 h; stronger effect = lower value; z-score (test concentration not listed); actives 0.27% (n = 130,000); AID 504770; in the data active = z-score below about -2, passing the limit was not always enough
PV pol inh = poliovirus RNA polymerase inhibition | P03300 | poliovirus polymerase elongation, fluorescence polarization; stronger effect = lower value | % elongation, % (compound at 16.7 µg/mL) | actives 0.66% (n = 150,000); in the data active = % elongation below about 90%
Target sequence (P03300 1749-2209 limits assumed): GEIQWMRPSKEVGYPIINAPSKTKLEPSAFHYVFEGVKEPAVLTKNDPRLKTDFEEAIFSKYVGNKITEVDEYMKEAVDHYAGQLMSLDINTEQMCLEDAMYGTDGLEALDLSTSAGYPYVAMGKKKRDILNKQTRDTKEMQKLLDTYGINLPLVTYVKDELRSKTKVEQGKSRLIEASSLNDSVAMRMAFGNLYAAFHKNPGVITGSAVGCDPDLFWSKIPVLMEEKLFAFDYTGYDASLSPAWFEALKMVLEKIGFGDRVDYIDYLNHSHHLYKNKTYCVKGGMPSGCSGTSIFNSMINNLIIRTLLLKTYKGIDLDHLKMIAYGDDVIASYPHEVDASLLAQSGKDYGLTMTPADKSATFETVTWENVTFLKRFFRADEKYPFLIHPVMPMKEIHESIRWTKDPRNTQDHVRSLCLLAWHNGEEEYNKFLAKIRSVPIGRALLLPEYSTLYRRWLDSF
Mtb MenB inh = Mtb MenB enzyme inhibition | P9WNP5 | AID 540299 | MenB enzyme assay, absorbance read-out | actives 0.43% (n = 100,000) | inhibition, % (test concentration not listed); in the data active = inhibition above about 21%, passing the limit was not always enough
The depositor's hits bear a star; i = inactive; . = no result shown; ! = not active in a repeat.

SMILES | MbtI inh | AID504770 | PV pol inh | Mtb MenB inh
O=C1NC(=O)/C(=C\c2ccccc2C(F)(F)F)S1 | 100* | -0.4 | 103 | -20
O=C1OC(c2ccccc2)OC(=O)C1=Cc1cccs1 (configuration not stated) | 65* | -1.4 | 101 | -4
Cc1n[nH]c(=S)n1/N=C\c1ccco1 | 36 | -0.65 | 90* | 8
CN(C)S(=O)(=O)c1cccc(-c2nnc3n2N=C(c2cccs2)CS3)c1 | 97* | 0.05 | 76* | -52
O=C(O)c1ccc(C(=O)O)c(C(=O)c2ccccc2)c1 | . | 0.7 | . | .
S=c1[nH]nc(Nc2cccc(Br)c2)s1 | 98* | -0.35 | 102 | -32
Cc1nc2ccccc2c(=O)[nH]1 | -1 | -0.7 | 96 | 14
CC1(C)Cc2c(ccc3ccccc23)C(Sc2ccc(N)cc2)=N1 | . | -0.75 | 114 | -6
CC(=O)c1ccc(NC(=O)C2=CC(c3cccs3)=NS(=O)(=O)N2C)cc1 | . | . | -12* | .
COc1ccc(OC)c(S(=O)(=O)Nc2cccc(-c3ccc(N4CCCCC4)nn3)c2)c1 | . | . | 85* | .
O=C(Cn1c(SCc2ccccc2F)nc2ccncc21)NCC1CCCO1 (configuration not stated) | 4 | -1.3 | 102 | -3
COc1ccc(C2C(C#N)=C(N)SC3C(=O)N(c4ccc(Br)cc4)C(=O)C32)cc1 (configuration not stated) | . | 0.25 | 77* | -8
O=C1S/C(=C\c2ccccc2)C(=O)N1c1ccc(O)cc1 | . | 0.7 | . | .
Cc1ccc(C)c(OCc2nnc(SCc3nc4ccccc4s3)o2)c1 | 36 | -0.45 | 127 | -27
O=C(/C=c1/[nH]c(=O)/c(=C/c2cccc(C(F)(F)F)c2)s1)c1ccco1 | -4 | 0.45 | 115 | -12
Cc1ccc(S(=O)(=O)N2CCCCC2C(=O)NC(C)c2ccc3c(c2)OCCO3)cc1 (configuration not stated) | -13 | -2.1* | 101 | -28
Cc1cc(C)cc(OC(=O)c2cccnc2)c1 | 7 | 1.2 | 99 | 0
CCn1c2ccccc2c2n[nH]c(=S)nc21 | 26 | -0.25 | 103 | -69
CC1CCCCC1NC(=O)COC(=O)c1ccccc1NCCO (configuration not stated) | 100 | 0.4 | 100 | -16
Cc1cccc(NC(=O)CSc2nnc(C)c(=O)[nH]2)c1 | . | . | 109 | .
Cc1ccc(C(=O)NC2(O)C(=O)c3ccccc3C2=O)cc1C | . | -1.6 | . | .
Cc1ccc(-c2cn3c(=S)[nH]nc3s2)cc1 | 98* | 0.25 | 100 | -51
COc1ccccc1OCCn1cc(/C=C2/SC(=S)NC2=O)c2ccccc21 | 59* | 0.5 | 98 | -94
COc1ccccc1N=Cc1sc2ccccc2c1O | -5 | -0.8 | 72 | -28
CSc1ncccc1C(=O)OC1CCOC1=O (configuration not stated) | 3 | -0.25 | 106 | 8
SMILES | MbtI inh | AID504770 | PV pol inh | Mtb MenB inh
COc1ccc(NS(=O)(=O)c2ccc3oc(SC)nc3c2)cc1 | 92* | 0 | 82* | -48
COc1ccc(S(=O)(=O)N2CCC(NC(=O)c3ccccc3)CC2)cc1 | 0 | 1.4 | 102 | 33*
O=C1c2ccccc2-c2n[nH]c(=S)nc21 | 27 | -2.6* | 76* | i
CC(/C=C/c1ccccc1)=N\NC(N)=S | 91* | -0.45 | 103 | -121
CCOC(=O)c1c(NC(=O)c2cc(-c3ccc(OC)c(OC)c3)on2)sc2c1CCCC2 | . | . | 98 | .
O=c1oc(Cl)c(Cl)c2ccccc12 | 4 | . | 90*! | -9
O=C(Cn1nc(Cc2ccncc2)c2ccccc2c1=O)NCCC1=CCCCC1 | . | -2.2* | . | .
N#Cc1c(N)nc(SCC(=O)c2cc3ccccc3oc2=O)c(C#N)c1-c1ccc(O)cc1 | -8 | -0.2 | 99 | -11
Oc1nc2ccccn2c1-c1c(O)nc2ccccn12 | 6 | 1.6 | 21* | .
N#Cc1cccc(NC(=S)NC(=O)c2cccs2)c1 | -2 | 2.2 | 104 | -38
CC(C)N1CCN(C(=O)c2ccc(F)cc2)CC1 | . | 0.1 | 98 | -5
Cc1csc(Nc2ccccc2)n1 | 72* | -0.85 | 95 | .
CCN1/C(=C/c2scc[n+]2C)C=C(C)c2cc(OC)c3ccccc3c21 | 2 | 0.15 | 56* | 2
O=C1CCCC2=C1C(c1ccc(F)cc1)c1c([nH]c(=O)[nH]c1=O)N2 (configuration not stated) | -3 | -0.7 | 100 | 5
O=C(C1CCCCC1)N1CCCCCCC1 | -7 | 0 | 101 | -20
Cc1ccc(S(=O)(=O)N(CC(=O)N2CCC(C)CC2)CC(=O)N2CCC(C)CC2)cc1 | -20 | -1.1 | 101 | -18
c1ccc(-c2nnc(SCCN3CCOCC3)o2)cc1 | -4 | -0.2 | 100 | 26*
